From PubChem
BAP1 block – inhibitors of BAP1 deubiquitinase, primary screen, biochemical, Ub-AMC fluorescence, kinetic. recombinant BAP1, Ub-AMC hydrolysis fluorescence kinetic; hits give low values. Ubiquitin carboxyl-terminal hydrolase BAP1 (Homo sapiens), Q92560. calls only at 20 µM. actives 0.48% (n = 72,000);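 active = activity remaining at or below 50% of control, provided the compound also passes the data quality filters; inactive = the rest, including low values that fail the filters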
D1 allo mod – D1 CRE-luciferase signal change, two-sided – cell-based, HEK293 D1, dopamine EC30, D1 allosteric modulator project, primary screen. D(1A) dopamine receptor (Homo sapiens), P21728. AID 641, 2007. dopamine EC30 potentiation; actives deviate in either direction. B-score at 10 µM. actives 5.9% (n = 58,000);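 active = luminescence count or its row- and column-corrected plate score outside the 99.7% band of the plate's sample wells, on either side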
Target sequence (P21728 whole entry, looked up): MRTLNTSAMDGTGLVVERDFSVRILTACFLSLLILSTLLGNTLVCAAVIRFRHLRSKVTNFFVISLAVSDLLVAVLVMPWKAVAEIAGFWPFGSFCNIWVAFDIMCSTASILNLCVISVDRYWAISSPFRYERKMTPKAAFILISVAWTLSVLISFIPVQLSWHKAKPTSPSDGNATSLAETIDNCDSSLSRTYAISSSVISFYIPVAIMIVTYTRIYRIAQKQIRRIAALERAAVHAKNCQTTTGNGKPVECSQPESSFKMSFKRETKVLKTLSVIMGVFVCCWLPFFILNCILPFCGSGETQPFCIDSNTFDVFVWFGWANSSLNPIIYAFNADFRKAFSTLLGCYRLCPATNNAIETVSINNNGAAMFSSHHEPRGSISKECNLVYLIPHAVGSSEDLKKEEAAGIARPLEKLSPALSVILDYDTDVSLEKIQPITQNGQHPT
DAT uptake mod – changed hDAT dopamine uptake under cocaine IC80, either direction, primary screen, cocaine antagonist project, cell-based, LLC-PK1 hDAT, [14C]-dopamine uptake, MLSMR. Sodium-dependent dopamine transporter (Homo sapiens), Q01959. LLC-PK1 hDAT cells, [14C]-dopamine uptake with cocaine IC80; actives deviate in either direction. B-score at 10 µM. actives 1.3% (n = 110,000);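 active = Z score or B-score, a plate-position-corrected score, falls beyond the plate's 99.7% confidence bounds, in either direction; inactive = both scores lie inside the 99.7% bounds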
D1 PAM confirm – D1 receptor positive allosteric modulators, retest, confirmation, cell-based, HEK293 D1, CRE-luciferase, duplicate; shares compounds with D1 allo mod; dopamine EC30 potentiation; hits give high values; luminescence at 10 µM; actives 88% (n = 2,200); AID 642, 2007;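 active = luminescence in either of two replicates above the same-plate mean plus 3 SD of the low-dose dopamine control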
D1 no dopamine – D1 receptor agonism without dopamine, confirmation, mechanism study for D1 allosteric modulator project, cell-based, HEK293 D1, CRE-luciferase, secondary assay 1; actives 0.8% (n = 1,900); luminescence at 10 µM; shares compounds with D1 allo mod; luminescence, no dopamine; hits give high values; AID 646, 2007; in the data active = luminescence above about 3900
Isoprot counter – isoproterenol response counter-screen activity for D1 modulators; HEK293 D1 CRE-luciferase, isoproterenol EC30 counter-screen; hits give high values; actives 63% (n = 2,200); shares compounds with D1 allo mod; AID 647; luminescence at 10 µM;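 active = luminescence in either replicate above plate mean of wells with a partly effective reference agonist dose plus 3 SD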;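 note: isoproterenol raises cAMP through native beta-adrenoceptor Gs so signal bypasses D1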
Numbers stand for hits; i = inactive; nt = no result given. This is one part of a sample in which hits are shown more often than they occur.

SMILES | BAP1 block | D1 allo mod | DAT uptake mod | D1 PAM confirm | D1 no dopamine | Isoprot counter
CCOCCOC(=O)C1=C(C)Nc2ccc(C)cc2S1 | i | 3.9 | i | 7892 | i | i
Cc1onc(-c2ccccc2)c1C(=O)OCC(=O)Nc1ccc2c(c1)OCO2 | i | i | i | nt | nt | nt
c1ccc(Cn2c(SCc3cn4cccnc4n3)nnc2-c2ccco2)cc1 | nt | i | i | nt | nt | nt
Brc1ccc2oc3c(N4CCOCC4)ncnc3c2c1 | i | 5.06 | i | 8996 | i | 3652
Cc1cc2nn(-c3ccccc3)nc2cc1NC(=O)c1ccc([N+](=O)[O-])c(C)c1 | i | nt | nt | nt | nt | nt
CC1=C(C(=O)OCCc2ccccc2)C(c2ccccc2[N+](=O)[O-])C2=C(CCCC2=O)N1 (centres undefined) | i | nt | nt | nt | nt | nt
COC(=O)n1c(SC)nc2ccccc21 | i | 5.6 | i | 11396 | i | 3740
CCOC(=O)N1CCC(NC(=O)Cc2ccc(-n3c(=O)[nH]c4ccccc4c3=O)cc2)CC1 | i | i | nt | nt | nt | nt
C/C=C/Cn1c(SCc2ccc(C)cc2)nc2c1c(=O)[nH]c(=O)n2C | i | 12 | i | 26548 | i | 6572
Fc1ccc(-c2cc(C(F)(F)F)nc(-n3cncn3)n2)cc1 | i | 3.39 | i | 8460 | i | i
Cc1cccc(-c2cc3nc4c(c(N5CCC6(CC5)OCCO6)n3n2)CCCC4)c1 | nt | i | nt | nt | nt | nt
Cc1nn(Cc2ccccc2)c(Cl)c1C(=O)OCc1nnc(-c2ccccc2)o1 | nt | i | i | nt | nt | nt
O=C(C1CCN(c2nnc(-n3cccc3)s2)CC1)N1CCOCC1 | i | i | i | nt | nt | nt
CCOC(=O)C1=C(C)Nc2ccc(C)cc2S1 | nt | nt | i | nt | nt | nt
COc1ccccc1-c1coc2cc(O)cc(O)c2c1=O | i | i | i | nt | nt | nt
COc1ccc(NC2c3ccccc3C(=O)N2Cc2ccco2)cc1OC (centres undefined) | i | i | i | nt | nt | nt
CCN(CC)c1ccc(NC(=O)CSc2nc(C)cc(=O)[nH]2)cc1 | i | nt | i | nt | nt | nt
O=C(Nc1ccc(Br)cc1)c1ccc2c(c1)C(=O)N(c1ccc([N+](=O)[O-])cc1)C2=O | i | nt | nt | nt | nt | nt
CC12CC(c3ccccc3O1)C(C(=O)N1CCOCC1)C(=O)N2 (centres undefined) | i | 3.3 | i | i | i | i
COc1ccc(N2C(=O)c3ccc(Oc4cccc([N+](=O)[O-])c4)cc3C2=O)cc1 | i | nt | nt | nt | nt | nt
COc1ccc(S(=O)(=O)NCc2ccco2)cc1-c1nnc2c3ccccc3c(C)nn12 | i | 8.6 | i | 8232 | i | 3052
Cc1cc(NC2CCCCC2)nc(N2CCOCC2)n1 | i | i | i | nt | nt | nt
COc1ccc(-c2nnc(SCC(=O)Nc3ncc(C)s3)n2-c2ccccc2)cc1OC | i | 3.65 | i | 11512 | i | 3604
O=C(CSc1ncnc2c1oc1ccccc12)Nc1ccccc1F | i | i | i | nt | nt | nt
COc1ccccc1CCNC(=O)c1cnn2c(C(F)F)cc(C)nc12 | i | nt | i | nt | nt | nt
SMILES | BAP1 block | D1 allo mod | DAT uptake mod | D1 PAM confirm | D1 no dopamine | Isoprot counter
COc1ccc(-c2cc(C(F)(F)F)nc(SCC(=O)NCc3ccco3)n2)cc1OC | i | 13 | i | 18992 | i | 5208
Cc1cc(C)c(C#N)c(SCc2ccccc2)n1 | nt | nt | i | nt | nt | nt
COc1ccc(OC)c(NC2OC(=O)c3c2ccc(OC)c3OC)c1 (centres undefined) | i | nt | nt | nt | nt | nt
COCCn1c(C)cc(C(=O)CSc2nc3ccccc3o2)c1C | i | i | i | nt | nt | nt
N#Cc1ccc(-c2ccco2)nc1SCc1ccccc1 | i | 3.1 | i | 17912 | i | i
COc1ccc(C2CC(c3cccs3)=NN2C(=O)CSc2nc3c(cnn3-c3ccccc3)c(=O)[nH]2)cc1 (centres undefined) | nt | nt | i | nt | nt | nt
Cc1ccccc1OCC(O)Cn1c(NCCN(C)C)nc2c1c(=O)n(C)c(=O)n2C (centres undefined) | i | 8.2 | nt | i | i | i
CC1(C)C(c2cccs2)=NC(c2ccccc2)N1O (centres undefined) | i | 3.6 | i | 9348 | nt | 2900
COc1ccc(C2(CC(N)=O)CCOC(C)(C)C2)cc1 (centres undefined) | i | nt | nt | nt | nt | nt
